Test [1] is described as follows: yeast TOR pathway RPL19A-GFP modulators, primary screen, cell-based, S. cerevisiae, multiplex flow cytometry (AID 1862; in the data active = percent of DMSO control GFP below about 86%;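 also: lower values mimic rapamycin by blocking the RPL19A rise seen in DMSO cells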). The following applies: S. cerevisiae RPL19A-GFP strain, flow cytometry fluorescence, 3 h; at 10 µM; stronger effect = lower value. For orientation: A flow cytometer gives signals particle by particle.
Test [2] can be described thus: modulators of MEP2-GFP levels in yeast, primary screen, S. cerevisiae, multiplex flow cytometry (AID 1867;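 active = GFP response, as percent of the DMSO control, above the screen-wide mean plus 3 SD, about 139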;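 also: median GFP channel fluorescence of barcode-gated MEP2-GFP cells measured by flow cytometry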). The note with it: S. cerevisiae MEP2-GFP strain, 3 h, at 10 µM, stronger effect = higher value, 100% means same as DMSO wells.
The nature of test [3]: modulators of CIT2-GFP expression in yeast, primary screen, S. cerevisiae, GFP fusion, multiplex flow cytometry (AID 1870).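 Also: barcoded CIT2-GFP strain pooled with four other GFP strains with rapamycin as positive control; median GFP fluorescence per well over plate mean of DMSO wells so 100% = DMSO.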 The note with it: 3 h, at 10 µM, stronger effect = higher value.
Test [4] is described as follows: modulators of LAP4-GFP expression in yeast, primary screen, S. cerevisiae, multiplex flow cytometry (AID 1873;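 active = GFP signal, as percent of the solvent control, above the screen mean plus 3 SD, about 149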). The note with it: 3 h, at 10 µM, stronger effect = higher value.
The nature of test [5]: modulators of AGP1-GFP expression in yeast TOR pathway, primary screen, cell-based, multiplex flow cytometry, S. cerevisiae (AID 1887;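 active = GFP signal above the screen-wide mean plus 3 SD, that is over about 124.5% of the solvent control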;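 also: AGP1-GFP fusion strain of S. cerevisiae within a five-strain barcoded multiplex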). The following applies: 3 h, at 10 µM, stronger effect = higher value.
Test [6] in a line: inhibitors of CD8+ T cell-vesicle binding, pilot screen, LFA-1/ICAM-1 modulator project, MLPCN validation set, flow cytometry (AID 2523;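 active = response below a set limit, under 55% cells CD8-positive and vesicle-bound, and CD8 cells' 90th-percentile brightness under 279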;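 as to vesicle binding response: mean PE anti-B7-1 fluorescence of CD8+ cells relative to row control; 100% = QL9-loaded vesicles with DMSO vehicle in the same plate row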). The note with it: 2C mouse CD8+ T cells, at 7 µM, stronger effect = lower value; double positive events: measured here: CD8+/vesicle+ event percentage.
The target of test [7] is Integrin beta-1 (Homo sapiens) + Integrin alpha-4 (Homo sapiens) (UniProt P13612+P05556). Put plainly: inhibition of HUTS-21 binding to VLA-4, pilot screen, VLA-4 allosteric modulator project, U937 cells, HUTS-21 mAb, flow cytometry, validation set (AID 2674;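 active = inhibition above 50%, about 3 SD of the validation set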;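 also: antibody binding induced by the VLA-4 ligand LDV present at three times its Kd; 0% = LDV ligand with antibody and no compound and 100% = antibody without LDV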). The following applies: HUTS-21 LIBS mAb binding, at 6.7 µM, stronger effect = higher value, binding induced by LDV ligand.
Test [8] is described as follows: superoxide lowering in aged yeast cells, pilot screen, validation compound set (AID 2706;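 active = superoxide response below 65% of plate, a cut near 3 SD across the whole screen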;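 also: yeast exposed to compound for one week at 30 degrees C before staining; 100% = mean of all compound wells on the same plate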). The note with it: S. cerevisiae aging, superoxide DHE fluorescence; at 10 µM; stronger effect = lower value.
Test [9] has as its target Beta-adrenergic receptor kinase 1 (Homo sapiens) (UniProt P25098). Put plainly: GRK2 binders displacing RNA aptamer, biochemical, validation, human GRK2, bead flow cytometry (AID 488806;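 active = aptamer binding inhibition above 30%, about 3 SD of noise from non-fluorescent compounds; inactive = inhibition at or below 30%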). The following applies: bead-bound GRK2, FAM-aptamer displacement, at 10 µM, stronger effect = higher value.
Test [10] addresses Beta-2 adrenergic receptor (Homo sapiens) (UniProt P07550). The experiment in a line: beta2AR agonists driving receptor internalization, pilot screen, cell-based, FAP fluorogen, flow cytometry, validation set (AID 504459;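 active = percent response above 42, roughly 3 SD of non-fluorescent test compounds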;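 also: agonist-driven loss of surface beta2AR via internalization measured by FAP dye flow cytometry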). The following applies: Am2.2-beta2AR cells, FAP surface receptor flow cytometry; at 10 µM; stronger effect = higher value.
Test [11] deals with AP-2 complex subunit beta (Homo sapiens) (UniProt P63010). Put plainly: inhibitors of arrestin peptide binding to AP2, pilot screen, biochemical, validation set, GST-AP2 beads, flow cytometry (AID 504541;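 active = inhibition above 54%, about 3 SD of non-fluorescent compounds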;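 also: AP2 carries R879A mutation and is captured from E. coli lysate; bead-bound FITC arrestin peptide fluorescence measuring arrestin peptide binding to AP2; 0% = DMSO wells and 100% = excess unlabeled arrestin peptide control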). The note with it: FITC arrestin peptide, at 10 µM, stronger effect = higher value, AP2 beta2 appendage fragment, R879A mutant.
Test [12] in a line: yeast V-ATPase proton transport modulators, S. cerevisiae, pHLuorin, HTS validation (AID 504600; in the data active = response above about 15%;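 also: plate controls were DMSO for no effect and reference compound for full effect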). The note with it: S. cerevisiae pHLuorin cytosolic pH, at 10 µM, stronger effect = higher value.
Test [13] concerns anti-desmoglein-3 scFv antibody binding to human DSG3. Put plainly: inhibitors of anti-DSG3 scFv binding to DSG3, pilot screen, biochemical, validation compound set, bead-based, flow cytometry (AID 588368;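 active = binding below the plate cutoff, the plate median minus 3 SD, with a reading above zero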;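 also: signal is the median channel fluorescence of bead-bound GFP antibody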). The note with it: Protein G beads, DSG3-Fc, scFv-GFP binding, at 10 µM, stronger effect = lower value.
Test [14] can be described thus: inhibitors of fungal efflux pumps CDR1, CDR2, MDR1, pilot screen, validation compound set, multiplex, phenotypic (AID 588506;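 active = efflux inhibition above 0.42, the validation set average plus 4 SD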;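 also: Nile Red retained in cells so higher fluorescence means more efflux inhibition; 0 = negative control wells and 1 = enniatin B 25 µM full block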). The following applies: S. cerevisiae pump-expressing triplex, Nile Red efflux flow cytometry; at 10 µM; stronger effect = higher value; the pumps come from Candida albicans.
Test [15] deals with ATP-binding cassette sub-family B member 6 (Homo sapiens) (UniProt Q9NP58). Put plainly: ABCB6 transporter inhibitors, pilot screen, K562-ABCB6 cells, flow cytometry, validation set (AID 588550;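 active = inhibition above the screen-wide mean plus 3 SD, about 51%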;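 also: 0% = DMSO wells and 100% = benzethonium chloride 70 µM positive control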). The following applies: K562-ABCB6 porphyrin accumulation, 1 h, at 10 µM, stronger effect = higher value.
Test [16] in a line: promoters of myeloid differentiation in arrested cells, primary screen, cell-based, GFP/MAC1 double positive, flow cytometry, validation set (AID 588685;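 active = differentiation response of at least 50%, scaled between solvent and reference control, from cells with both markers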;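 also: compound exposure lasts four days before antibody staining and flow analysis; 0% = DMSO wells and 100% = 5 µM fulvestrant positive control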). The note with it: ER-HoxA9 marrow cells, stronger effect = higher value, normalized: vehicle 0, fulvestrant 100.

Records with an inconclusive call do not appear. Activity calls are given as the source filed them.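 The calls were made as follows, unless noted: active = percent response above a set limit, the screen-wide mean plus 3 SD (cut at about 130% in these data); inactive = the rest.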

Sequence of ATP-binding cassette sub-family B member 6 (Homo sapiens) (Q9NP58 whole entry, looked up): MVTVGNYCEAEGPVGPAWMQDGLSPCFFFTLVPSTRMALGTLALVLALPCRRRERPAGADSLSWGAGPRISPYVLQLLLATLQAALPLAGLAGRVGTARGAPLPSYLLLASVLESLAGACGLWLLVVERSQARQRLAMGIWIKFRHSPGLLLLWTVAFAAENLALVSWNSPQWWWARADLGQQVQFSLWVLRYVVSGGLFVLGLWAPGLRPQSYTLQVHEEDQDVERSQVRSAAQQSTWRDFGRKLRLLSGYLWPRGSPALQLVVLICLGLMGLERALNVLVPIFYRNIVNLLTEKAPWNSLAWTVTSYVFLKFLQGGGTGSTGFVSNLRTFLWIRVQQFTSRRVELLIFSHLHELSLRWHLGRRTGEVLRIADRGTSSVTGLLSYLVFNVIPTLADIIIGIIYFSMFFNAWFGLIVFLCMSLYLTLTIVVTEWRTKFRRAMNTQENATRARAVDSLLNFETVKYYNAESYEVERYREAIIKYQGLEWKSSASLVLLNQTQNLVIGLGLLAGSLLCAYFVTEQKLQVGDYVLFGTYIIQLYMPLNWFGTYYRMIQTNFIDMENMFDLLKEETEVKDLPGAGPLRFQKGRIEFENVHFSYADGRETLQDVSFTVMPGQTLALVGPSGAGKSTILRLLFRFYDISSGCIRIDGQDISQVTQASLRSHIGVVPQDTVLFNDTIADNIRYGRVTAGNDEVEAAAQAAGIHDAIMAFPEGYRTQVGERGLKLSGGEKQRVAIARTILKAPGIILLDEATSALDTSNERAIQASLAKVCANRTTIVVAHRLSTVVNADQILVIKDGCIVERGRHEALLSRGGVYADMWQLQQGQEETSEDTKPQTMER
Sequence of AP-2 complex subunit beta (Homo sapiens) (P63010 whole entry, looked up, the tested form may be a part, one chain of several): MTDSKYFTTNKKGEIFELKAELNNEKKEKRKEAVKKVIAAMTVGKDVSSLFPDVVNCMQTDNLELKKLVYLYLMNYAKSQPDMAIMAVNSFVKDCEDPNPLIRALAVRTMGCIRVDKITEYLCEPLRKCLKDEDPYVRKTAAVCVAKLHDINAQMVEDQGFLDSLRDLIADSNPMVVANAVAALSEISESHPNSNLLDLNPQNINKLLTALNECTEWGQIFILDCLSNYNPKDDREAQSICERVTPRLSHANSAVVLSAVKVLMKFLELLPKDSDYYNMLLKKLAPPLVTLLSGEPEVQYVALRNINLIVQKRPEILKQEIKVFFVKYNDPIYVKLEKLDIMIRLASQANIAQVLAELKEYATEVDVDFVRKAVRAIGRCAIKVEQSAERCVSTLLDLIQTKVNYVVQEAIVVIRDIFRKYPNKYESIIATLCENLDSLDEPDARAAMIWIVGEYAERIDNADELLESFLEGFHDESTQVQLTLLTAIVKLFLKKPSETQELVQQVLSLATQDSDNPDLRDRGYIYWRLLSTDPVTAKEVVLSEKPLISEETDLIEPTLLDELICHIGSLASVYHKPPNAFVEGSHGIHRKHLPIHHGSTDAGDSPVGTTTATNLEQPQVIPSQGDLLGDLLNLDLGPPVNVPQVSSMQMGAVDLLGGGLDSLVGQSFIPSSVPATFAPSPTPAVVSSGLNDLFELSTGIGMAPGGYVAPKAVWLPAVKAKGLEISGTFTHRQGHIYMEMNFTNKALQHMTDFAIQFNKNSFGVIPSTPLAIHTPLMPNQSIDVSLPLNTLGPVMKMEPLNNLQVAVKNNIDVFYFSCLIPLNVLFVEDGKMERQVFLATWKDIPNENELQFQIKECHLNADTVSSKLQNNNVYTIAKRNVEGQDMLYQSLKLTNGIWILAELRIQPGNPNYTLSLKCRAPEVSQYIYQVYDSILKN
Sequence of Beta-2 adrenergic receptor (Homo sapiens) (P07550 whole entry, looked up): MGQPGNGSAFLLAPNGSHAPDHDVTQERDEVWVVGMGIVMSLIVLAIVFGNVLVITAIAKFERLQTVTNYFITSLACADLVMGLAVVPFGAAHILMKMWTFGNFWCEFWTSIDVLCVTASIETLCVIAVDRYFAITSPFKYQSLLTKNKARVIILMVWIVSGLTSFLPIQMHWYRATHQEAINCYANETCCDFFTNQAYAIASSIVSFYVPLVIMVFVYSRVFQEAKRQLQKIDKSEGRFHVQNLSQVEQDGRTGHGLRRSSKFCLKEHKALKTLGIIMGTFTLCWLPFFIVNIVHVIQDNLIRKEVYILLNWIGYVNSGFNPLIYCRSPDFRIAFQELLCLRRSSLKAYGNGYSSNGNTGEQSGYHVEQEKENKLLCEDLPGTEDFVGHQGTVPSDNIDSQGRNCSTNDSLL
Sequence of Integrin beta-1 (Homo sapiens) + Integrin alpha-4 (Homo sapiens) (P05556 whole entry, looked up): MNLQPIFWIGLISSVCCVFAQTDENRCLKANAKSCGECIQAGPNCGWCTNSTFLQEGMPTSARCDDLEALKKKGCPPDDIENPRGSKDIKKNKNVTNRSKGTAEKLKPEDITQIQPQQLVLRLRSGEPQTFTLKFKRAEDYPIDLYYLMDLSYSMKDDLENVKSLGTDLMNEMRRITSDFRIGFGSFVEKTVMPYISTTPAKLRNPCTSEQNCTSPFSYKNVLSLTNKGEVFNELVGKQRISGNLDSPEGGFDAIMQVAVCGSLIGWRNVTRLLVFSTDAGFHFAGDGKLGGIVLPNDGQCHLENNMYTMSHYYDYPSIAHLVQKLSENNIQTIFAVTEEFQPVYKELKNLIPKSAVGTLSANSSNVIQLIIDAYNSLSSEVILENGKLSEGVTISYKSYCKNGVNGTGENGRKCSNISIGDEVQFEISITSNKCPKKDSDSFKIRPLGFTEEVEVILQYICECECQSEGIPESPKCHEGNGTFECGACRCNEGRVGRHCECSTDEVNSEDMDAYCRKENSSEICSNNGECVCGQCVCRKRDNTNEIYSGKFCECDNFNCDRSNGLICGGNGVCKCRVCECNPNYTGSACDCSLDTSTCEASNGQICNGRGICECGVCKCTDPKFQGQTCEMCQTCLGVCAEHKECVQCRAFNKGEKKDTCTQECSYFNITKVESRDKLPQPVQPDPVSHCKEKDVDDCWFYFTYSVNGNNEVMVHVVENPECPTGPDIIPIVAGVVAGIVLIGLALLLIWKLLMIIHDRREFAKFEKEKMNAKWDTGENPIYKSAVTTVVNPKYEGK
Sequence of Integrin beta-1 (Homo sapiens) + Integrin alpha-4 (Homo sapiens) (P13612 whole entry, looked up): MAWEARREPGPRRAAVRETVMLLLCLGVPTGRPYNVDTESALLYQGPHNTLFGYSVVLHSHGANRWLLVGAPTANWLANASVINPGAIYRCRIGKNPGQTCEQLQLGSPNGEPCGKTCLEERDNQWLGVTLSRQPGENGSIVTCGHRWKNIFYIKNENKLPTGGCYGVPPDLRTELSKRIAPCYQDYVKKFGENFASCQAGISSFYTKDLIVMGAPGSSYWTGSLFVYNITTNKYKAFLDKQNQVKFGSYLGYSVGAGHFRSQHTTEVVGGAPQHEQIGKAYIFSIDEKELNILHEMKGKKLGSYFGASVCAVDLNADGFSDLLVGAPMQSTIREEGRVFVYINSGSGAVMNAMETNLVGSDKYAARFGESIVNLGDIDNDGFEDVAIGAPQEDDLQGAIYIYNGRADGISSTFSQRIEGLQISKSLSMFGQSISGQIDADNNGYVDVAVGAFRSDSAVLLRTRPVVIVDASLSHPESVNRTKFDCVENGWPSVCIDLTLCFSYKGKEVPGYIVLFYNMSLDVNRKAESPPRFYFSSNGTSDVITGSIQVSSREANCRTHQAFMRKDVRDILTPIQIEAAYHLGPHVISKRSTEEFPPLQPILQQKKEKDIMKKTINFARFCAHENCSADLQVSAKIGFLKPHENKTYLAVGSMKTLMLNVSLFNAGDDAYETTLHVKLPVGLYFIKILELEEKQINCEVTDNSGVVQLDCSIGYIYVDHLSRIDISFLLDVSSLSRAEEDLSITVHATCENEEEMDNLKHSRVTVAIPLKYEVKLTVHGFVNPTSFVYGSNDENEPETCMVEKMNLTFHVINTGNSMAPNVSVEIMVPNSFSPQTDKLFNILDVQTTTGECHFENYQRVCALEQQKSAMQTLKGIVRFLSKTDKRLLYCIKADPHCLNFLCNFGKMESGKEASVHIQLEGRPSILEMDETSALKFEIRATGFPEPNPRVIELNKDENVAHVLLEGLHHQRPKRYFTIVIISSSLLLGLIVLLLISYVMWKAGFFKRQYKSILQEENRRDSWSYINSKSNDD
Sequence of Beta-adrenergic receptor kinase 1 (Homo sapiens) (P25098 whole entry, looked up): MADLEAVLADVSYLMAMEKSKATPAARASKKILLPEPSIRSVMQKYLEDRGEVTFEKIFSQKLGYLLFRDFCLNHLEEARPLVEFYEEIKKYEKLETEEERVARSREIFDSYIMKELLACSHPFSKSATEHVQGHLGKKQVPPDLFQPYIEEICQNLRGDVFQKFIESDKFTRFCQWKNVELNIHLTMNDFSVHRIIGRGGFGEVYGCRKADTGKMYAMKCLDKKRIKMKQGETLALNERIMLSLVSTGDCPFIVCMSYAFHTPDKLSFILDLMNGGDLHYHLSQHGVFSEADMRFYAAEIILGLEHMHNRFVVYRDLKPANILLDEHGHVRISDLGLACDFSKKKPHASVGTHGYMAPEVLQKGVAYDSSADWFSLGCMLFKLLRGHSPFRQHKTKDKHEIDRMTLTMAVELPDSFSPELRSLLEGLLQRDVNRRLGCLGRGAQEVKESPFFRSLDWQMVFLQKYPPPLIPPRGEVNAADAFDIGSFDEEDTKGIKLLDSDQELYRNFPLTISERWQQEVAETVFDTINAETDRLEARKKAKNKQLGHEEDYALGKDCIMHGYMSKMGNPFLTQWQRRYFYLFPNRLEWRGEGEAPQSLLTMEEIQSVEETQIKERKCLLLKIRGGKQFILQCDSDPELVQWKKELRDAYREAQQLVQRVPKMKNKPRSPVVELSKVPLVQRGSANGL

As for `COc1cc(CO)ccc1OCc1nnnn1-c1ccc(C)cc1`, in test [1], the percent of DMSO control GFP was 102% (inactive). For the same molecule, the GFP response vs DMSO in test [2] was 105% (inactive); in test [4], 95.9% (inactive). The percent response of DMSO control in test [3] was 102% (inactive). The GFP response, % of DMSO in test [5] was 101% (inactive). Besides, the double positive events in test [6] was 58.4%. Besides, the vesicle binding response in test [6] is 163% (inactive). For the same molecule, the inhibition – broadly, the drop in the measured response relative to a control, in per cent – in [7] is 2.93% (inactive); in test [11] it was -5.08% (inactive); in [15], -8% (inactive). Further, the superoxide response (% of plate) in test [8] was 107% (inactive). In [9], the aptamer binding inhibition is -1% (inactive). In addition, the response in [10] was 6.38% (inactive); in test [12], 10.4% (inactive). Besides, the binding (% of control) in test [13] was 97.3% (inactive). Also, the efflux inhibition (fraction of control) in test [14] is 0.64 (active). Besides, the differentiation response in test [16] is -1.65% (inactive).
On to `O=C1OC(Nc2ccc3c(c2)OCO3)c2ccccc21` (stereo not given), for which, in test [1], the percent of DMSO control GFP was 99.4% (inactive). In addition, the GFP response vs DMSO in test [2] is 105% (inactive); in test [4] it was 114% (inactive). Further, in test [3], the percent response of DMSO control was 93.1% (inactive). Also, the GFP response, % of DMSO in test [5] is 97.3% (inactive). In test [6], this molecule gave a double positive events of 63.1%. In addition, the vesicle binding response in test [6] is 185% (inactive). In addition, the inhibition is -22.2% (inactive) in [7], -3.85% (inactive) in test [11] and -1% (inactive) in test [15]. Further, in test [8], the superoxide response (% of plate) was 99.6% (inactive). Further, the aptamer binding inhibition in test [9] is 3% (inactive). Besides, the response in [10] is 10.6% (inactive); in test [12], 0.82% (inactive). In test [13], the binding (% of control) was 100% (inactive). In addition, the efflux inhibition (fraction of control) in [14] was 0.02 (inactive). Further, in test [16], the differentiation response was 21.8% (inactive).
Turning to `CC(C)C12CN3CC(C(C)C)(CN(C1)C3c1ccccc1O)C2=O` (stereo not given), the percent of DMSO control GFP in test [1] is 94.4% (inactive). Also, the GFP response vs DMSO in test [2] is 120% (inactive); in test [4] it was 75.9% (inactive). The percent response of DMSO control in [3] was 104% (inactive). Also, the GFP response, % of DMSO in test [5] was 87% (inactive). Further, the double positive events in test [6] stood at 66.6%. In test [6], the vesicle binding response is 192% (inactive). Further, the inhibition in test [7] was 10.3% (inactive); in test [11] it was -9.47% (inactive); in test [15], 5% (inactive). Besides, in [8], the superoxide response (% of plate) was 94.7% (inactive). Further, the aptamer binding inhibition in [9] was 6% (inactive). For the same molecule, the response in test [10] is -10.3% (inactive); in test [12] it was -6% (inactive). Further, the binding (% of control) in test [13] was 99% (inactive). Besides, in [14], the efflux inhibition (fraction of control) was 0.12 (inactive). For the same molecule, the differentiation response in test [16] was -6.55% (inactive).
In the case of `C=CCOC(=O)C1=C(C)NC(=O)NC1/C=C/c1ccccc1OC` (stereo not given), in [1], the percent of DMSO control GFP was 100% (inactive). In addition, the GFP response vs DMSO in [2] was 101% (inactive); in [4], 103% (inactive). Also, in test [3], the percent response of DMSO control is 103% (inactive). Also, the GFP response, % of DMSO in test [5] was 108% (inactive). Also, the double positive events in [6] came out at 57.9%. The vesicle binding response in test [6] was 97% (inactive). The inhibition was -1.09% (inactive) in test [7], -14.7% (inactive) in test [11] and 9% (inactive) in [15]. For the same molecule, the superoxide response (% of plate) in test [8] was 115% (inactive). Besides, the aptamer binding inhibition in [9] was 1% (inactive). The results for the response in [10] and in [12] were -4.89% (inactive) and 6.85% (inactive), respectively. The binding (% of control) in test [13] was 106% (inactive). Moreover, the efflux inhibition (fraction of control) in [14] is -0.03 (inactive). Besides, the differentiation response in [16] was -1.65% (inactive).
`COc1ccc(C2NC(C(=O)O)Cc3c2[nH]c2ccccc32)cc1CN1CCN(c2ccc(F)cc2)CC1` (stereo not given): in test [1], the percent of DMSO control GFP is 104% (inactive). Besides, the GFP response vs DMSO was 98.3% (inactive) in test [2] and 102% (inactive) in test [4]. In addition, the percent response of DMSO control in [3] was 113% (inactive). Besides, the GFP response, % of DMSO in [5] is 104% (inactive). The same molecule displayed a double positive events in [6] of 63.4%. For the same molecule, the vesicle binding response in [6] was 242% (inactive). In addition, the inhibition in [7] is -0.45% (inactive); in test [11], -4.95% (inactive); in test [15], 1% (inactive). Moreover, the superoxide response (% of plate) in [8] was 94.5% (inactive). For the same molecule, the aptamer binding inhibition in [9] was -6% (inactive). The figures for the response in test [10] and in [12] were 6.62% (inactive) and 2.85% (inactive), respectively. The binding (% of control) in test [13] was 102% (inactive). In addition, the efflux inhibition (fraction of control) in test [14] was -0.07 (inactive). For the same molecule, in test [16], the differentiation response is 1.22% (inactive).

For the origin of these results see PubChem BioAssay.
